We go through twelve compounds from PubChem BioAssay.

The source made the active and inactive calls.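 The calls were made as follows, unless noted: active = inhibition at or above 50% at 10 µM; inactive = inhibition below 50%.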

Assay [1] in a line: inhibitors of TNFa-induced NFkB p65 translocation, primary screen, imaging, HUVEC, MLSMR starter and 10KST1 sets (AID 438;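 active = inhibition above 20% together with a positive visual image hit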;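 also: compound added about 3h40 before a 20 min TNFalpha stimulation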;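 as to inhibition: signal is the nuclear over cytoplasmic p65 intensity ratio per well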). To be noted: HUVEC TNFa-induced p65 nuclear translocation; cell count: measured here: nuclei count (cytotoxicity indicator), at 2.08 µM; inhibition: at 2 µM, stronger effect = higher value, 0% TNFa-plus-vehicle, 100% no-TNFa wells.
A short description of assay [2]: reduction of polyQ htt aggregates in cells – imaging, exon1htt(103Q)mCFP cells, high-content imaging, primary screen (AID 483;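 active = visual image review flags a hit and inhibition of aggregation exceeds 20%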;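 also: compound exposure lasted 3 days before fixation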;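 as to nuclei count: percent of the per-plate median nuclei count of sample wells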). As to conditions: exon1htt(103Q)mCFP cell line, aggregate imaging, at 2 µM; inhibition of aggregation: stronger effect = higher value; nuclei count: measured here: cell count, toxicity.
Assay [3] is described as follows: endothelial E-selectin expression blockers – imaging, HUVEC, immunofluorescence, MLSMR starter and 10KST1 sets, primary screen (AID 487;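 active = visually confirmed hit in the image check and inhibition above 20%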;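 as to inhibition: signal is fraction of cell area covered by stained E-selectin grains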;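 as to nuclei count: 100% = median nuclei count of all wells on the same plate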). As to conditions: HUVEC TNFalpha-induced E-selectin immunofluorescence imaging, at 2 µM; inhibition: stronger effect = higher value; nuclei count: measured here: cell number, toxicity.
Assay [4] deals with Voltage-gated potassium channel subunit beta-2 (Rattus norvegicus) (UniProt P62483). Briefly: inhibitors of rat Kvbeta2 reductase activity – biochemical, NADPH fluorescence, primary screen (AID 622;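 active = fluorescence slope higher than the sample average by over 3 SD, cut at about -0.22 in these data, passing the limit was not always enough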;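 also: slope of raw intensity against log time taken from 70 to 1610 s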). As to conditions: recombinant KvBeta, 4-cyanobenzaldehyde reduction, at 10 µM, stronger effect = higher value.
Assay [5] shares this target. Put plainly: enhancers of rat Kvbeta2 NADPH turnover – biochemical, NADPH fluorescence, primary screen (AID 623;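 active = NADPH fluorescence slope more negative than the mean of all samples by about 3 SD, 99.7% confidence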;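 also: fluorescence intensity change per second fitted from 20 to 320 s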). To be noted: Recombinant KvBeta, NADPH fluorescence decrease slope, 10 min; at 10 µM; stronger effect = lower value.
The target in assay [6] is Alpha-2C adrenergic receptor (Homo sapiens) (UniProt P18825). Briefly: compounds altering alpha2C-coupled GIRK flux – cell-based, HEK293 alpha2C/GIRK1/2, thallium flux, primary screen (AID 624;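 active = fluorescence slope after compound addition differing from the mean of all screened samples at 99.7% confidence, in either direction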;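 also: slope of fluorescence ratio to pre-addition baseline per second over 15 to 24 s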). As to conditions: thallium flux BTC fluorescence, at 10 µM, actives lie on both sides.
Assay [7] in a line: blockers of RIG-like receptor reporter activation – cell-based, Sendai virus stimulus, luciferase, 10K MLSCN set, TLR/RLR signaling modifier project, primary screen (AID 602276).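 Also: firefly luciferase from ISG56 promoter only with Renilla not read in this screen; 0% = Sendai virus plus DMSO and 100% = medium plus DMSO without virus.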 As to conditions: HEK293 RL24 IRF3 luciferase reporter, at 10 µM, stronger effect = higher value.
Assay [8] can be described thus: TLR3 IRF3 reporter activation blockers – cell-based, poly I:C stimulus, luciferase, 10K MLSCN set, primary screen (AID 602277;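 active = inhibition of the reporter signal at or above 50%; inactive = inhibition below 50%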). To be noted: HEK293-TLR3 RL24 IRF3 luciferase reporter, at 10 µM, stronger effect = higher value. On the technique in general: A reporter such as luciferase makes a cellular process visible.

Sequence of Voltage-gated potassium channel subunit beta-2 (Rattus norvegicus) (P62483 whole entry, looked up): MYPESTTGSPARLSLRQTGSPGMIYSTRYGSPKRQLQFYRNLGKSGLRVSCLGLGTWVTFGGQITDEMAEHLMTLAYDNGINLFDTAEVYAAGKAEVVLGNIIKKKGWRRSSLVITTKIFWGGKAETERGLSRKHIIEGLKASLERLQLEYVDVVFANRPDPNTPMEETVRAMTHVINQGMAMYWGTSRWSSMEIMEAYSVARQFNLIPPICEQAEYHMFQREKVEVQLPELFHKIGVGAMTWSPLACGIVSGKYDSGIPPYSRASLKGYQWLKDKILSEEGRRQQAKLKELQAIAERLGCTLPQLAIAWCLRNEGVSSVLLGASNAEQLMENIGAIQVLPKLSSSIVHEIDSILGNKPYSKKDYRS
Sequence of Alpha-2C adrenergic receptor (Homo sapiens) (P18825 whole entry, looked up): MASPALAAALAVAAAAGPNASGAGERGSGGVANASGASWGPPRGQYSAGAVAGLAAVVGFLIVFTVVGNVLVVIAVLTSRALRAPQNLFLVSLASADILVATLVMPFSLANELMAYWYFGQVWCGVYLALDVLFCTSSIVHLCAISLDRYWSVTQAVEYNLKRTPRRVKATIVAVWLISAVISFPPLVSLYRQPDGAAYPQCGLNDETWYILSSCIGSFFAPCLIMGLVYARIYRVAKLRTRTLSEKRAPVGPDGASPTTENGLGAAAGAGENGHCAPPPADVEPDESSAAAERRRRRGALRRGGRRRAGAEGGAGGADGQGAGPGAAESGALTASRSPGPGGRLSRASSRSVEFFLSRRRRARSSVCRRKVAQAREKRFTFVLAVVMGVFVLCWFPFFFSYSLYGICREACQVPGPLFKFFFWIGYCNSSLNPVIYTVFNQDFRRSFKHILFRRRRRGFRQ

The inhibition is the relative decrease from the control value, in per cent. Regarding `Cn1c(SCc2nc3ccccc3c(=O)[nH]2)nnc1-c1ccco1`, the cell count in assay [1] is 748. For the same compound, the inhibition in assay [1] was 0% (inactive); in assay [3], -141% (inactive); in assay [7], -0.0213% (inactive); in assay [8], 25.9% (inactive). Moreover, the inhibition of aggregation in assay [2] was 11.8% (inactive). Also, the nuclei count in assay [2] was 104%; in assay [3] it was 131%. For the same compound, the fluorescence slope in assay [4] is -0.496 (inactive). Besides, in assay [5], the NADPH fluorescence slope is -6.5e-06 (inactive). For the same compound, in assay [6], the slope was 0.00622 (inactive).
For `COC(=O)c1cccc(S(=O)(=O)N2CCC(C)CC2)c1`, the cell count in assay [1] is 326. Further, the inhibition was -10.3% (inactive) in assay [1], -70.6% (inactive) in assay [3], 0.114% (inactive) in assay [7] and -2.56% (inactive) in assay [8]. In addition, the inhibition of aggregation in assay [2] was 11.2% (inactive). Besides, the nuclei count in assay [2] was 95.5%; in assay [3] it was 93%. Further, in assay [4], the fluorescence slope was -0.547 (inactive). Besides, in assay [5], the NADPH fluorescence slope is 5.2e-05 (inactive). The slope in assay [6] is 0.00519 (inactive).
With `Cc1ccc(S(=O)(=O)NCCN2CCOCC2)cc1C`, in assay [1], the cell count stood at 408. For the same compound, the inhibition in assay [1] is -14.3% (inactive); in assay [3] it was 31.4% (inactive); in assay [7], 13.7% (inactive); in assay [8] it was 26.5% (inactive). For the same compound, in assay [2], the inhibition of aggregation was 21.7% (inactive). Moreover, the nuclei count worked out at 92.2% in assay [2] and 86.3% in assay [3]. Also, the fluorescence slope in assay [4] is -0.611 (inactive). In addition, the NADPH fluorescence slope in assay [5] is 1.4e-07 (inactive). In addition, in assay [6], the slope was 0.00599 (inactive).
With `Nc1sccc1C(=O)c1ccc(Cl)cc1`, the cell count in assay [1] is 403. The inhibition in assay [1] is 0% (inactive); in assay [3] it was -146% (inactive); in assay [7] it was 2.24% (inactive); in assay [8], 0.658% (inactive). Also, the inhibition of aggregation in assay [2] is 7.1% (inactive). In addition, the nuclei count in assay [2] was 92%; in assay [3], 103%. Moreover, the fluorescence slope in assay [4] was -0.44 (inactive). The NADPH fluorescence slope in assay [5] is -2.6e-05 (inactive). Further, the slope in assay [6] was 0.00277 (inactive).
Consider `O=C(Nc1ccc(Cc2ccc(NC(=O)N3CCOCC3)cc2)cc1)N1CCOCC1`, for which the cell count in assay [1] was 494. The inhibition in assay [1] was -2% (inactive); in assay [3], 30.5% (inactive); in assay [7], 0.542% (inactive); in assay [8], -1.84% (inactive). In addition, the inhibition of aggregation in assay [2] was 15.7% (inactive). For the same compound, the nuclei count was 61.1% in assay [2] and 82.3% in assay [3]. In addition, the fluorescence slope in assay [4] was -0.416 (inactive). For the same compound, the NADPH fluorescence slope in assay [5] was -2.3e-05 (inactive). Besides, the slope in assay [6] was 0.0036 (inactive).
`CS(=O)(=O)c1ccc2nc(NC(=O)C3C4C=CC(C4)C3C(=O)O)sc2c1` (configuration not stated): the cell count in assay [1] was determined as 475. In addition, the inhibition was 12.5% (inactive) in assay [1], -113% (inactive) in assay [3], 1.15% (inactive) in assay [7] and 6.4% (inactive) in assay [8]. The inhibition of aggregation in assay [2] is 0.5% (inactive). For the same compound, the results for the nuclei count in assay [2] and in assay [3] were 96.1% and 115%, respectively. Also, the fluorescence slope in assay [4] was -0.41 (inactive). For the same compound, the NADPH fluorescence slope in assay [5] was 1e-05 (inactive). Besides, the slope in assay [6] is 0.00376 (inactive).
As for `COc1ccccc1-c1nc2n(n1)C(c1ccc(Cl)cc1)C(C(N)=O)=C(C)N2` (configuration not stated), the cell count in assay [1] stood at 313. The inhibition in assay [1] is 1.8% (inactive); in assay [3] it was -37.7% (inactive); in assay [7], 11.9% (inactive); in assay [8], 36.9% (inactive). The inhibition of aggregation in assay [2] was 4.3% (inactive). The nuclei count amounted to 101% in assay [2] and 84.9% in assay [3]. Also, the fluorescence slope in assay [4] was -0.464 (inactive). In addition, the NADPH fluorescence slope in assay [5] was 1.5e-05 (inactive). The slope in assay [6] was 0.00608 (inactive).
For `CCc1nnc(NC(=O)CSc2nnc(-c3ccc(OC)cc3)n2C)s1`, in assay [1], the cell count was 648. In addition, the inhibition in assay [1] was 14.3% (inactive); in assay [3], 5.4% (inactive); in assay [7], 12.5% (inactive); in assay [8] it was 20.1% (inactive). Also, the inhibition of aggregation in assay [2] is 21.9% (inactive). In addition, the nuclei count in assay [2] stood at 66.3%; in assay [3], 112%. For the same compound, in assay [4], the fluorescence slope was -0.609 (inactive). Also, the NADPH fluorescence slope in assay [5] was -3e-05 (inactive). Besides, the slope in assay [6] is 0.00434 (inactive).
Consider `Cc1occc1-c1nnc(SCC(=O)c2ccc(F)cc2)n1Cc1ccco1`, for which the cell count in assay [1] was 370. Also, the inhibition is 5% (inactive) in assay [1], -42.8% (inactive) in assay [3], 9.07% (inactive) in assay [7] and 12% (inactive) in assay [8]. In addition, the inhibition of aggregation in assay [2] is 21.2% (inactive). For the same compound, the nuclei count was 87.3% in assay [2] and 107% in assay [3]. For the same compound, the fluorescence slope in assay [4] was -0.393 (inactive). Besides, the NADPH fluorescence slope in assay [5] is 2e-06 (inactive). In addition, the slope in assay [6] was 0.00656 (inactive).
In the case of `CCOC(=O)c1cc2sc(C)cc2n1CC(=O)NCc1ccc(F)cc1`, the cell count in assay [1] was 560. The inhibition in assay [1] was -19.6% (inactive); in assay [3], -35.8% (inactive); in assay [7] it was 6.92% (inactive); in assay [8], 16.7% (inactive). Moreover, the inhibition of aggregation in assay [2] is -31% (inactive). In addition, the nuclei count was found to be 98.7% in assay [2] and 124% in assay [3]. For the same compound, the fluorescence slope in assay [4] was -0.382 (inactive). Moreover, the NADPH fluorescence slope in assay [5] was -4.5e-05 (inactive). Besides, in assay [6], the slope was 0.00466 (inactive).
For the compound `Cc1cc(C)cc(-n2nnc(C(=O)NCc3ccco3)c2N)c1`, in assay [1], the cell count was determined as 500. Besides, the inhibition in assay [1] is 0.2% (inactive); in assay [3] it was -36.2% (inactive); in assay [7], -5.79% (inactive); in assay [8] it was 100% (active). In addition, the inhibition of aggregation in assay [2] is -20.1% (inactive). For the same compound, the nuclei count in assay [2] was 119%; in assay [3] it was 107%. Also, the fluorescence slope in assay [4] was -0.557 (inactive). For the same compound, the NADPH fluorescence slope in assay [5] is -1.1e-05 (inactive). The slope in assay [6] was 0.00643 (inactive).
With `O=C(NC(C(=O)c1ccccc1)N1CCOCC1)c1cccs1` (configuration not stated), in assay [1], the cell count was 629. Besides, the inhibition was -14.3% (inactive) in assay [1], -2.1% (inactive) in assay [3], -18.2% (inactive) in assay [7] and -23.5% (inactive) in assay [8]. The inhibition of aggregation in assay [2] is 19.4% (inactive). Also, the nuclei count in assay [2] was 72.3%; in assay [3] it was 101%. Also, the fluorescence slope in assay [4] is -0.311 (inactive). Further, the NADPH fluorescence slope in assay [5] is -5.7e-05 (inactive). The slope in assay [6] is 0.00609 (inactive).
